In PubChem BioAssay (EPA / NIEHS):
Inconclusive results are not listed. The source holds several records for some structures; these can differ, active in one and inactive in another. The source made the active and inactive calls. The calls were made as follows, unless noted: active = hit-call score of the fitted dose curve at least 0.9, where 1 is the maximum; inconclusive = response in the unintended direction; inactive = score below 0.9.

What was measured:
[1] = target: Nuclear receptor subfamily 1 group I member 3 (Homo sapiens) (UniProt Q14994); experiment: ATG_CAR_TRANS: Attagene TRANS-FACTORIAL HepG2 Assay for human Constitutive Androstane Receptor (CAR) (AID 2282969); details: HepG2 Attagene TRANS-FACTORIAL CAR reporter;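 also: activators raise reporter mRNA above DMSO so AC50 marks induction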
How it was run: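 HepG2 cells transiently transfected with multiplexed GAL4-UAS reporter units expressing chimeric NR-Gal4 proteins; compound exposure 24 h. Reporter mRNA measured by RT-PCR, 6-FAM labelling, HpaI digestion and capillary electrophoresis; gain-of-signal fitted against DMSO baseline.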

[2] = target: Estrogen receptor (Homo sapiens) (UniProt P03372); experiment: ATG_ERa_TRANS: Attagene TRANS-FACTORIAL HepG2 Assay for human Estrogen Receptor alpha (ERa) (AID 2282970); details: HepG2 Attagene TRANS ERa GAL4 reporter, mRNA
How it was run: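 HepG2 cells transiently transfected with multiplexed GAL4-UAS reporter units read out chimeric NR-Gal4 activity. After 24 h compound exposure, reporter mRNA was quantified by RT-PCR, 6-FAM labeling, HpaI digestion and capillary electrophoresis, relative to DMSO.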

[3] = target: Estrogen-related receptor gamma (Homo sapiens) (UniProt P62508); experiment: ATG_ERRg_TRANS: Attagene TRANS-FACTORIAL HepG2 Assay for human Estrogen-Related Receptor gamma (ERRg) (AID 2282977); details: HepG2 Attagene TRANS reporter, ERRg transactivation;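 also: hits increase reporter signal over DMSO so potencies reflect activators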
How it was run: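 HepG2 cells transiently transfected with multiplexed GAL4-UAS reporter units and chimeric NR-Gal4 constructs were exposed to test chemicals for 24 h. Reporter mRNA was measured by RT-PCR, 6-FAM primer extension, HpaI digestion and capillary electrophoresis; gain-of-signal versus DMSO.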

[4] = target: Oxysterols receptor LXR-alpha (Homo sapiens) (UniProt Q13133); experiment: ATG_LXRa_TRANS: Attagene TRANS-FACTORIAL HepG2 Assay for human Liver X Receptor alpha (LXRa) (AID 2282980); details: HepG2 Attagene TRANS reporter, LXRa transactivation
How it was run: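 HepG2 cells transiently transfected with GAL4-UAS reporter units for chimeric NR-Gal4 proteins, exposed to chemicals for 24 h. Reporter mRNA quantified by RT-PCR and capillary electrophoresis; gain of signal fitted relative to DMSO.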

[5] = target: Oxysterols receptor LXR-beta (Homo sapiens) (UniProt P55055); experiment: ATG_LXRb_TRANS: Attagene TRANS-FACTORIAL HepG2 Assay for human Liver X Receptor beta (LXRb) (AID 2282981); details: HepG2 Attagene TRANS GAL4-LXRb reporter, mRNA
How it was run: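 HepG2 cells transiently transfected with multiple reporter transcription units carrying chimeric NR-Gal4 proteins acting on GAL4-UAS reporters; compound exposure 24 h. Reporter mRNA quantified by RT-PCR, 6-FAM labelling, HpaI digestion and capillary electrophoresis; gain of signal versus DMSO.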

[6] = target: Hepatocyte nuclear factor 4-alpha (Homo sapiens) (UniProt P41235); experiment: ATG_HNF4a_TRANS: Attagene TRANS-FACTORIAL HepG2 Assay for human Hepatocyte Nuclear Factor 4 alpha (HNF4a) (AID 2282982); details: HepG2 HNF4a transactivation reporter, mRNA readout
How it was run: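 HepG2 cells transiently transfected with multiplexed GAL4-UAS reporter units responsive to chimeric NR-GAL4 proteins; compound exposure 24 h. Reporter mRNA quantified by RT-PCR, 6-FAM labelling, HpaI digestion and capillary electrophoresis; gain of signal versus DMSO baseline.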

[7] = ATG_M_32_TRANS: Attagene TRANS-FACTORIAL HepG2 Assay for M32 Transcription Factor (Internal Marker) (AID 2282984); details: HepG2 Attagene TRANS M32 internal marker reporter
How it was run: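 HepG2 cells transiently transfected with multiple GAL4-UAS reporter transcription units, dosed for 24 hours; reporter mRNA quantified by RT-PCR, 6-FAM primer extension, HpaI digestion and capillary electrophoresis. Gain-of-signal fitted versus DMSO baseline; internal background-control marker.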

[8] = target: Nuclear receptor subfamily 4 group A member 2 (Homo sapiens) (UniProt P43354); experiment: ATG_NURR1_TRANS: Attagene TRANS-FACTORIAL HepG2 Assay for human Nuclear Receptor Related Protein 1 (NURR1) (AID 2282985); details: HepG2 Attagene TRANS reporter, mRNA readout
How it was run: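 HepG2 cells transiently transfected with GAL4-UAS reporter units and chimeric NR-Gal4 constructs; chemical exposure 24 h. Reporter mRNA quantified by RT-PCR, fluorescent labelling and capillary electrophoresis; gain of signal fitted relative to DMSO baseline.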

[9] = target: Transcriptional activator Myb (Homo sapiens) (UniProt P10242); experiment: ATG_Myb_CIS: Attagene CIS-FACTORIAL HepG2 Assay for human Myeloblastosis (Myb) Proto-Oncogene Transcription Factor (AID 2282986; active = hit-call score of the fitted dose curve at least 0.9, where 1 is the maximum; inactive = score below 0.9); details: HepG2 Attagene CIS-FACTORIAL Myb reporter transcription; actives raise or lower the signal
How it was run: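 Transiently transfected HepG2 cells carrying a multiplexed cis-promoter reporter set report endogenous Myb activity after 24 h compound exposure. Reporter mRNA is read by RT-PCR with capillary electrophoresis of fluorescent products, fitted bidirectionally against DMSO.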

[10] = target: Nuclear respiratory factor 1 (Homo sapiens) (UniProt Q16656); experiment: ATG_NRF1_CIS: Attagene CIS-FACTORIAL HepG2 Assay for human Nuclear Respiratory Factor 1 (NRF1) Orphan Gene (AID 2282987; active = hit-call score of the fitted dose curve at least 0.9, where 1 is the maximum; inactive = score below 0.9); details: HepG2 NRF1 cis-element reporter, Attagene multiplex; actives raise or lower the signal
How it was run: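 HepG2 cells transiently transfected with multiple cis-regulated reporter units, exposed 24 h. Reporter mRNAs measured by RT-PCR, fluorescent labelling, HpaI digestion and capillary electrophoresis; bidirectional fitting against DMSO.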

[11] = ATG_NFI_CIS: Attagene CIS-FACTORIAL HepG2 Assay for human Nuclear Factor I (NFI) (AID 2282989; active = hit-call score of the fitted dose curve at least 0.9, where 1 is the maximum; inactive = score below 0.9); details: HepG2 cis-regulatory reporter, NFI response element transcription; actives raise or lower the signal
How it was run: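 Read-out: reporter mRNA via RT-PCR plus capillary electrophoresis with fluorescence detection. Transiently transfected HepG2 (endogenous TF activity on cis promoters), 24 h compound exposure; gain or loss of signal fitted against DMSO.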

[12] = target: Myc proto-oncogene protein (Homo sapiens) (UniProt P01106); experiment: ATG_Myc_CIS: Attagene CIS-FACTORIAL HepG2 Assay for human Myelocytomatosis (Myc) Proto-Oncogene Transcription Factor (AID 2282990; active = hit-call score of the fitted dose curve at least 0.9, where 1 is the maximum; inactive = score below 0.9); details: HepG2, Attagene cis-reporter transcription factor activity; actives raise or lower the signal
How it was run: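 HepG2 cells transiently transfected with multiple cis-promoter-driven reporter transcription units, so endogenous TF activity is read. After 24 h compound exposure, reporter mRNA was quantified by RT-PCR, 6-FAM labelling, HpaI digestion and capillary electrophoresis; bidirectional fit versus DMSO.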

[13] = target: X-box-binding protein 1 (Homo sapiens) (UniProt P17861); experiment: ATG_Xbp1_CIS: Attagene CIS-FACTORIAL HepG2 Assay for human X-box Binding Protein 1 (XBP1) (AID 2282972; active = hit-call score of the fitted dose curve at least 0.9, where 1 is the maximum; inactive = score below 0.9); details: HepG2 XBP1 cis-element reporter, Attagene multiplex; actives raise or lower the signal
How it was run: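 Fluorescence-labelled cDNA fragments from reporter transcripts, separated by capillary electrophoresis, give the signal. Source: HepG2 cells transfected with promoter-driven reporter units, harvested 24 h post-dose. DMSO served as reference for bidirectional curve fitting.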

[14] = ATG_GAL4_TRANS: Attagene TRANS-FACTORIAL HepG2 Assay for GAL4 (Internal Marker) (AID 2282976); details: HepG2 Attagene TRANS GAL4 internal marker reporter
How it was run: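 Background-control readout: GAL4-UAS reporter transcript in transiently transfected HepG2 cells after 24 h compound exposure. Measured by RT-PCR, 6-FAM primer extension, HpaI digest and capillary electrophoresis; gain-of-signal fit versus DMSO.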

[15] = ATG_M_06_TRANS: Attagene TRANS-FACTORIAL HepG2 Assay for M06 Transcription Factor (Internal Marker) (AID 2282983); details: HepG2 Attagene TRANS M06 internal marker reporter;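 also: reporter transcript level by RT-PCR then capillary electrophoresis fluorescence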
How it was run: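 HepG2 cells transiently transfected with GAL4-UAS multiple reporter units, dosed 24 h. Reporter RNA reverse-transcribed, PCR-amplified, 6-FAM-labeled, HpaI-digested and quantified by capillary electrophoresis; this internal-marker signal fitted upward relative to DMSO.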

[16] = target: Glucocorticoid receptor (Homo sapiens) (UniProt P04150); experiment: ATG_GR_TRANS: Attagene TRANS-FACTORIAL HepG2 Assay for human Glucocorticoid Receptor (GR) (AID 2282978); details: HepG2 Attagene TRANS GR reporter, mRNA transcription;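 also: activators score as hits since higher reporter transcript over DMSO is fitted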
How it was run: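 HepG2 cells transiently transfected with GAL4-UAS reporter units and exogenous GR-Gal4 chimera, dosed 24 h. Reporter mRNA by RT-PCR, FAM labeling, HpaI digest and capillary electrophoresis; gain-of-signal fit versus DMSO.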

[17] = target: Bile acid receptor (Homo sapiens) (UniProt Q96RI1); experiment: ATG_FXR_TRANS: Attagene TRANS-FACTORIAL HepG2 Assay for Farnesoid X Receptor (FXR) (AID 2282979); details: HepG2 Attagene TRANS FXR-GAL4 reporter transcription;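 also: hits raise reporter mRNA above DMSO so AC50 marks FXR activation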
How it was run: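 HepG2 cells were transiently transfected with GAL4-UAS reporters driven by chimeric NR-Gal4 proteins and dosed for 24 h. Reporter mRNA was quantified by RT-PCR, fluorescent labelling, HpaI digestion and capillary electrophoresis, with gain of signal scored versus DMSO.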

[18] = ATG_M_19_TRANS: Attagene TRANS-FACTORIAL HepG2 Assay for M19 Transcription Factor (Internal Marker) (AID 2282974); details: HepG2 Attagene TRANS-FACTORIAL M19 internal marker reporter
How it was run: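 HepG2 transiently transfected with GAL4-UAS multiplex reporter constructs, exposed 24 h; reporter RNA quantified by RT-PCR, 6-FAM labeling, HpaI digestion and capillary electrophoresis; internal background marker fitted upward versus DMSO.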

[19] = target: Steroid hormone receptor ERR1 (Homo sapiens) (UniProt P11474); experiment: ATG_ERRa_TRANS: Attagene TRANS-FACTORIAL HepG2 Assay for human Estrogen-Related Receptor alpha (ERRa) (AID 2282971); details: HepG2 Attagene TRANS reporter, ERRa transactivation
How it was run: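 HepG2 cells transiently transfected with GAL4-UAS reporter units and chimeric NR-Gal4 constructs; after 24 hour compound incubation, reporter mRNA quantified by RT-PCR, fluorescent labelling and capillary electrophoresis, gain of signal versus DMSO.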

Sequence of Glucocorticoid receptor (Homo sapiens) (P04150 whole entry, looked up, the tested form may be a part): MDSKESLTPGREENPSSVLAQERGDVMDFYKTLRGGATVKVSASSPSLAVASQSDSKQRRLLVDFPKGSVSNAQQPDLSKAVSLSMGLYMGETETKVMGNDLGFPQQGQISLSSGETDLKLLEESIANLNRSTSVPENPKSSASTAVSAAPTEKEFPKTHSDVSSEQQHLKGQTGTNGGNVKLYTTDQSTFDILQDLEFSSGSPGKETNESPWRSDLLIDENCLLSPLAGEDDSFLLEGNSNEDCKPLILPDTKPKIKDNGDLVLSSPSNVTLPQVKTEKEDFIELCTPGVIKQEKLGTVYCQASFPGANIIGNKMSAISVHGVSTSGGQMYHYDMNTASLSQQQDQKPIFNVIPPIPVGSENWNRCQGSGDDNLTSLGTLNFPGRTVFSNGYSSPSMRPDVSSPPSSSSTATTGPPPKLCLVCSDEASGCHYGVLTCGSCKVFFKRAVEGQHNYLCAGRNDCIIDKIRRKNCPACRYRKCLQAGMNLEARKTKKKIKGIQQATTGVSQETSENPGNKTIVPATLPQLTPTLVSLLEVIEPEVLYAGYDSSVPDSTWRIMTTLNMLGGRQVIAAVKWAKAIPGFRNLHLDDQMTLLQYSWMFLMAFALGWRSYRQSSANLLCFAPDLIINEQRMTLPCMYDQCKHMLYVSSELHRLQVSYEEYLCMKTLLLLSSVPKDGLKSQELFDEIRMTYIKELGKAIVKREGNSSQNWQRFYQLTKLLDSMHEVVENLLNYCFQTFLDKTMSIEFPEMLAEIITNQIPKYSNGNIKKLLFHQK
Sequence of Estrogen-related receptor gamma (Homo sapiens) (P62508 whole entry, looked up, the tested form may be a part): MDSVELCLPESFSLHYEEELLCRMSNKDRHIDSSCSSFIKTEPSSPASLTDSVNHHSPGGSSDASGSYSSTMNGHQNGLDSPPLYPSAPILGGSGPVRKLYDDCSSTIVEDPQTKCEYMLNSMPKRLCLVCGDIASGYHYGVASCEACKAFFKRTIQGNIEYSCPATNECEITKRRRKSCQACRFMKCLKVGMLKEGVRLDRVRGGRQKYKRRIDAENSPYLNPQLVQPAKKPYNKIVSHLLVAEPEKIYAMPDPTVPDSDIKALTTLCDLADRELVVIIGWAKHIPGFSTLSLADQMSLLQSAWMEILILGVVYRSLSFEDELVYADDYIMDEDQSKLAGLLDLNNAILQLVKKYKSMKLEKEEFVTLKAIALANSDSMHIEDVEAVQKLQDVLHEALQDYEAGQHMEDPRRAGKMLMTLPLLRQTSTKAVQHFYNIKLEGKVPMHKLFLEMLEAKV
Sequence of Hepatocyte nuclear factor 4-alpha (Homo sapiens) (P41235 whole entry, looked up, the tested form may be a part): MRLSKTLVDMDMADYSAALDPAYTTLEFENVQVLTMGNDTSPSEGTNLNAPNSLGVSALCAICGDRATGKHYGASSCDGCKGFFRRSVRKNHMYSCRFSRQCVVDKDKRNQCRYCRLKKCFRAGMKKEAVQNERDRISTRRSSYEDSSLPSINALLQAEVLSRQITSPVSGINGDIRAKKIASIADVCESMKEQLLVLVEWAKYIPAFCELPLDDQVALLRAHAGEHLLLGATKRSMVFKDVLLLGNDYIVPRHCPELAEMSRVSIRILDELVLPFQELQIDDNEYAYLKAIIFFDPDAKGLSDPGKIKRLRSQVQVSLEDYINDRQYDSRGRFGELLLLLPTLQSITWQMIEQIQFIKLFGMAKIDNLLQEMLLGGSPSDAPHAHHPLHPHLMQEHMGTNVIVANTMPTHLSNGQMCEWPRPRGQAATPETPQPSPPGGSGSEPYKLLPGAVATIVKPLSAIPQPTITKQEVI
Sequence of Myc proto-oncogene protein (Homo sapiens) (P01106 whole entry, looked up): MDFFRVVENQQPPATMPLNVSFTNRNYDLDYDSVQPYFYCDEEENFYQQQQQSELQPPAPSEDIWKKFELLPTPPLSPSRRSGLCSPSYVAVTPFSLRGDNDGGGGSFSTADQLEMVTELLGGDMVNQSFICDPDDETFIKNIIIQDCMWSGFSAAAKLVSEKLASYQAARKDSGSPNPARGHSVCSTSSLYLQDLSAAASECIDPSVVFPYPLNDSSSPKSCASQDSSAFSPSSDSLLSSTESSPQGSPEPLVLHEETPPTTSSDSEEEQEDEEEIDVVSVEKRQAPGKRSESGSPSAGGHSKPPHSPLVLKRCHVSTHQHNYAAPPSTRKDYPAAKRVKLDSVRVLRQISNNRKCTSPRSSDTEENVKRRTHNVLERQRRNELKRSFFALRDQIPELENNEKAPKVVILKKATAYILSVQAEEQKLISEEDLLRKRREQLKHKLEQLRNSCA
Sequence of Steroid hormone receptor ERR1 (Homo sapiens) (P11474 whole entry, looked up, the tested form may be a part): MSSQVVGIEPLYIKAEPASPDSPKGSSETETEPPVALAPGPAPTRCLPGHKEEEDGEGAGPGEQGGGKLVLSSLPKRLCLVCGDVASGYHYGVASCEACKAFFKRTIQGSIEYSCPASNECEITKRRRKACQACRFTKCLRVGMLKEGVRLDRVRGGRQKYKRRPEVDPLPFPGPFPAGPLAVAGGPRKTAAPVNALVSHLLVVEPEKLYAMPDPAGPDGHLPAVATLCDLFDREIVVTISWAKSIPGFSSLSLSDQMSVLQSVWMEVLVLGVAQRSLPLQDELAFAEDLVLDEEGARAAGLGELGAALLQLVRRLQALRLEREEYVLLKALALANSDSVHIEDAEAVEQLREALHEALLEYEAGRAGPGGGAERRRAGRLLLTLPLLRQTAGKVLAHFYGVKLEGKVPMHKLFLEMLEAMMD
Sequence of Oxysterols receptor LXR-beta (Homo sapiens) (P55055 whole entry, looked up, the tested form may be a part): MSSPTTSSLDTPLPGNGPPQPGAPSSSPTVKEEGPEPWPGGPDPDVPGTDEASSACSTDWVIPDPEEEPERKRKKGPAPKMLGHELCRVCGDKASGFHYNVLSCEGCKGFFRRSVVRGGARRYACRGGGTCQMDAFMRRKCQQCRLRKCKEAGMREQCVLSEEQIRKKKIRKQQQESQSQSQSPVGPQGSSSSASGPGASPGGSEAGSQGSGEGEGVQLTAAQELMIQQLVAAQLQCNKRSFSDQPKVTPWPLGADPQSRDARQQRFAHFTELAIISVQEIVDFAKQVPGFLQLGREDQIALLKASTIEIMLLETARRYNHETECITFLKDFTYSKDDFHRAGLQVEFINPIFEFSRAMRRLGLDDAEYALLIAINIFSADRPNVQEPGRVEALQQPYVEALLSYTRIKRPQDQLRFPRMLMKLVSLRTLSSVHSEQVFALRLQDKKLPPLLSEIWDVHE
Sequence of X-box-binding protein 1 (Homo sapiens) (P17861 whole entry, looked up, the tested form may be a part): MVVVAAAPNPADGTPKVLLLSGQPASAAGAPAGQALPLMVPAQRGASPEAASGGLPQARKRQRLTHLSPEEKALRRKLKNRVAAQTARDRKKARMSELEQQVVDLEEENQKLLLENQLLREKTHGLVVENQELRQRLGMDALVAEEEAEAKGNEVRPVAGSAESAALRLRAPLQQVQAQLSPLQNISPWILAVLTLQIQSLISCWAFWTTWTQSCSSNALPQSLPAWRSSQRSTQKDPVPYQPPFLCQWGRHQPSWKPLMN
Sequence of Estrogen receptor (Homo sapiens) (P03372 whole entry, looked up, the tested form may be a part): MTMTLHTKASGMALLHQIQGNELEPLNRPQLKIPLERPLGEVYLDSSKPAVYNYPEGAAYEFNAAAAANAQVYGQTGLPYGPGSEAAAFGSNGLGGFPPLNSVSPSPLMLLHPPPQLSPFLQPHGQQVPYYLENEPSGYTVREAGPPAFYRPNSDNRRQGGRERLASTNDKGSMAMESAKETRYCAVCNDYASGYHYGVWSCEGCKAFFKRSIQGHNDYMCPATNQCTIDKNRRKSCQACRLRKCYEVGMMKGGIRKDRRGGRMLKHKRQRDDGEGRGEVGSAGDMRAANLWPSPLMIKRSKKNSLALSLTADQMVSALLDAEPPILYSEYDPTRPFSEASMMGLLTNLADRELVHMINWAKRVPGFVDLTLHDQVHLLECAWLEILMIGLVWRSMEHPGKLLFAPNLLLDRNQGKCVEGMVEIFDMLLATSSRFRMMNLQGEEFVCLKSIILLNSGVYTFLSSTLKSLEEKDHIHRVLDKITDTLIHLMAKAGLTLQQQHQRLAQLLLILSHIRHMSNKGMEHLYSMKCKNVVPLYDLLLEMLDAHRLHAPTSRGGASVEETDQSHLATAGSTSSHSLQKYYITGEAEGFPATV
Sequence of Nuclear receptor subfamily 1 group I member 3 (Homo sapiens) (Q14994 whole entry, looked up, the tested form may be a part): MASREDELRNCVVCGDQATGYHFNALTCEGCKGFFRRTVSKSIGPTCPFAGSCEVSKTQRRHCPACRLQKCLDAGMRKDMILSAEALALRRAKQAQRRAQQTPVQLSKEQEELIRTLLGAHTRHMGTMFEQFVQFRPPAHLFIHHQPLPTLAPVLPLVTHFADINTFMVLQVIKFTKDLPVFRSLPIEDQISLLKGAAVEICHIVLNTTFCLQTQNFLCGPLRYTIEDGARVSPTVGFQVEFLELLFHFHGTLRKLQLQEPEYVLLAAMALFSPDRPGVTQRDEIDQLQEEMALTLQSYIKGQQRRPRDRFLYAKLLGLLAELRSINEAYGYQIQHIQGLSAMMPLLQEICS
Sequence of Bile acid receptor (Homo sapiens) (Q96RI1 whole entry, looked up, the tested form may be a part): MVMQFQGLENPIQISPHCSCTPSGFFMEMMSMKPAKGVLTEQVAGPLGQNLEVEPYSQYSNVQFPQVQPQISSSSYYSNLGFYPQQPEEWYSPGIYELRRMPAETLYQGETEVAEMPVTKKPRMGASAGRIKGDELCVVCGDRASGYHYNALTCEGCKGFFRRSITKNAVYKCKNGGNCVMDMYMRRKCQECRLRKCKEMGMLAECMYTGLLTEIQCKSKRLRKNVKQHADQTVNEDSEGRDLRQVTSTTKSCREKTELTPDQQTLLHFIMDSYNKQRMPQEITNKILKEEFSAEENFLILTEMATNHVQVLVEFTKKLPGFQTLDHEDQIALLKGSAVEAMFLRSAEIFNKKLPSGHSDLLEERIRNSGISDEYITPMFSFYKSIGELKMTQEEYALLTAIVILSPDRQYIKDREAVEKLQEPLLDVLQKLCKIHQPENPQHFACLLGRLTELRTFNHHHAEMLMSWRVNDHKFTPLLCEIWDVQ

O=c1cc(-c2ccccc2)oc2ccc3ccccc3c12
outcome [1]: inactive | AC50 [2]: 2.05 µM (active) | outcome [2]: inactive | outcome [3]: inactive | outcome [4]: inactive | outcome [5]: inactive | outcome [6]: inactive | outcome [7]: inactive | outcome [8]: inactive | outcome [9]: inactive | outcome [10]: inactive | outcome [11]: inactive | outcome [12]: inactive

O=C(F)C(F)(F)C(F)(F)C(F)(F)C(=O)F
outcome [1]: inactive | outcome [2]: inactive | outcome [13]: inactive | outcome [14]: inactive | outcome [6]: inactive | outcome [15]: inactive | outcome [7]: inactive | outcome [8]: inactive | outcome [10]: inactive | outcome [11]: inactive | outcome [12]: inactive

Cc1ccc2ccc3ccc(C)cc3c2c1
outcome [1]: inactive | AC50 [2]: 7.58 µM (active) | outcome [13]: inactive | outcome [3]: inactive | outcome [16]: inactive | outcome [17]: inactive | outcome [5]: inactive | outcome [6]: inactive | outcome [8]: inactive | outcome [9]: inactive | outcome [10]: inactive | outcome [11]: inactive | outcome [12]: inactive

Oc1cc2ccccc2cc1O
outcome [1]: inactive | outcome [2]: inactive | outcome [13]: inactive | outcome [18]: inactive | outcome [16]: inactive | outcome [4]: inactive | outcome [6]: inactive | outcome [8]: inactive | outcome [9]: inactive | outcome [10]: inactive | outcome [11]: inactive | outcome [12]: inactive

O=C1OC(=O)c2cc(-c3ccc4c(c3)C(=O)OC4=O)ccc21
outcome [1]: inactive | outcome [2]: inactive | outcome [13]: inactive | outcome [14]: inactive | outcome [7]: inactive | outcome [8]: inactive | outcome [9]: inactive | outcome [10]: inactive | outcome [11]: inactive | outcome [12]: inactive

CN(CCO)S(=O)(=O)C(F)(F)C(F)(F)C(F)(F)C(F)(F)C(F)(F)C(F)(F)C(F)(F)C(F)(F)F
outcome [1]: inactive | outcome [2]: inactive | outcome [19]: inactive | outcome [13]: inactive | outcome [18]: inactive | outcome [14]: inactive | outcome [3]: inactive | outcome [16]: inactive | outcome [4]: inactive | outcome [15]: inactive | outcome [8]: inactive | outcome [9]: inactive | outcome [10]: inactive | outcome [11]: inactive | outcome [12]: inactive

Cc1ccccc1C(OCCN(C)C)c1ccccc1 (stereo unspecified)
outcome [1]: inactive | outcome [2]: inactive | outcome [19]: inactive | AC50 [13]: 124 µM (active) | outcome [13]: inactive | outcome [14]: inactive | outcome [17]: inactive | outcome [4]: inactive | outcome [7]: inactive | outcome [8]: inactive | outcome [9]: inactive | outcome [10]: inactive | outcome [11]: inactive | outcome [12]: inactive

Cc1ccc(C(=O)c2ccccc2)cc1
outcome [1]: inactive | AC50 [2]: 27.8 µM (active) | outcome [13]: inactive | outcome [14]: inactive | outcome [7]: inactive | outcome [8]: inactive | outcome [9]: inactive | outcome [10]: inactive | outcome [11]: inactive | outcome [12]: inactive

CCCCCCc1ccc(N)cc1
AC50 [2]: 11.6 µM (active) | outcome [19]: inactive | outcome [13]: inactive | outcome [16]: inactive | outcome [17]: inactive | outcome [4]: inactive | outcome [5]: inactive | outcome [6]: inactive | outcome [7]: inactive | outcome [9]: inactive | outcome [10]: inactive | outcome [12]: inactive

CC1COCc2cc3c(cc21)C(C)(C)C(C)C3(C)C (stereo unspecified)
outcome [1]: inactive | AC50 [2]: 11.8 µM (active) | AC50 [13]: 73.4 µM (active) | outcome [16]: inactive | outcome [4]: inactive | outcome [5]: inactive | outcome [8]: inactive | AC50 [9]: 162 µM (active) | outcome [10]: inactive | AC50 [11]: 170 µM (active) | AC50 [12]: 120 µM (active)
